Data from PubChem BioAssay (NCATS).
Records with an inconclusive call do not appear. This is one part of the list. Where a call stands in place of a potency, no number is given. Active and inactive are the calls of the source. Calls come from the whole dose curve; as a rule, active = well fitted curve in the direction sought with a large enough effect; inconclusive = small, poorly fitted or top-dose-only effect, or another doubt; inactive = no such curve, though single readings can be large; an effect the other way counts as inactive or inconclusive.

Tests used:
[1] = molecular target: Luciferin 4-monooxygenase (Photinus pyralis) (UniProt P08659); test: Biochemical firefly luciferase enzyme assay for NPC (AID 624030);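 note: purified P. pyralis luciferase at 10 nM with luciferin and ATP substrate; nearly all actives have a fitted effect of over 70% in size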; conditions: purified P. pyralis luciferase, luminescence, 5 min; series mostly up to 58.6 µM
In short: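 Purified P. pyralis luciferase at 10 nM in 50 mM Tris Acetate (final), luminescence read within 5 minutes of enzyme addition to compounds. Activity normalised to PTC124 versus DMSO; concentration-response curves classed by r2, magnitude and activity.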

[2] = molecular target: ATPase family AAA domain-containing protein 5 (Homo sapiens) (UniProt Q96QE3); test: HTS assay for small molecules that inhibit ELG1-dependent DNA repair in human embryonic kidney (HEK293T) cells expressing luciferase-tagged ELG1: Hit Confirmation (AID 624248); conditions: HEK293T ELG1-luciferase levels, luminescence, cells co-treated with 5-fluorouridine; series mostly up to 46.1 µM; note: potency is the fitted concentration of half-maximal effect; nearly all actives have a fitted effect of over 55% in size
In short: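 HEK293T cells expressing luciferase-tagged ELG1 treated with 5-fluorouridine plus compound for 16 h at 37 C; luciferase activity then measured with ONE-Glo after 30 min at room temperature.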

Chain of Luciferin 4-monooxygenase (Photinus pyralis) (P08659 whole entry, looked up): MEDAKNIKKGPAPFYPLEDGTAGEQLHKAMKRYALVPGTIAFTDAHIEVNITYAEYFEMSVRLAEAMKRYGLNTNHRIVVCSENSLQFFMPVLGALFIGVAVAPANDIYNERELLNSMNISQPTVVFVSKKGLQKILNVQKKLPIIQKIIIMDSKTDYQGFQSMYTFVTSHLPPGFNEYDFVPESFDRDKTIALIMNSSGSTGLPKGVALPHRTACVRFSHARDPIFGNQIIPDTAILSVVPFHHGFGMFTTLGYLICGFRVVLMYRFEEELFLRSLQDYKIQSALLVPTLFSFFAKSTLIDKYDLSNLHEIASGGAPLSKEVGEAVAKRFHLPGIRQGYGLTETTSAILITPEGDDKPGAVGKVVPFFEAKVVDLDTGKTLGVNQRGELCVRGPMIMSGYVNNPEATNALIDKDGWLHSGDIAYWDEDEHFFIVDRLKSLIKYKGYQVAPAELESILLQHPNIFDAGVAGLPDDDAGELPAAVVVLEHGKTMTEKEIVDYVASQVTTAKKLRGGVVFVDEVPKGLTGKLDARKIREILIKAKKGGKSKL
Chain of ATPase family AAA domain-containing protein 5 (Homo sapiens) (Q96QE3 whole entry, looked up, the tested form may be a part): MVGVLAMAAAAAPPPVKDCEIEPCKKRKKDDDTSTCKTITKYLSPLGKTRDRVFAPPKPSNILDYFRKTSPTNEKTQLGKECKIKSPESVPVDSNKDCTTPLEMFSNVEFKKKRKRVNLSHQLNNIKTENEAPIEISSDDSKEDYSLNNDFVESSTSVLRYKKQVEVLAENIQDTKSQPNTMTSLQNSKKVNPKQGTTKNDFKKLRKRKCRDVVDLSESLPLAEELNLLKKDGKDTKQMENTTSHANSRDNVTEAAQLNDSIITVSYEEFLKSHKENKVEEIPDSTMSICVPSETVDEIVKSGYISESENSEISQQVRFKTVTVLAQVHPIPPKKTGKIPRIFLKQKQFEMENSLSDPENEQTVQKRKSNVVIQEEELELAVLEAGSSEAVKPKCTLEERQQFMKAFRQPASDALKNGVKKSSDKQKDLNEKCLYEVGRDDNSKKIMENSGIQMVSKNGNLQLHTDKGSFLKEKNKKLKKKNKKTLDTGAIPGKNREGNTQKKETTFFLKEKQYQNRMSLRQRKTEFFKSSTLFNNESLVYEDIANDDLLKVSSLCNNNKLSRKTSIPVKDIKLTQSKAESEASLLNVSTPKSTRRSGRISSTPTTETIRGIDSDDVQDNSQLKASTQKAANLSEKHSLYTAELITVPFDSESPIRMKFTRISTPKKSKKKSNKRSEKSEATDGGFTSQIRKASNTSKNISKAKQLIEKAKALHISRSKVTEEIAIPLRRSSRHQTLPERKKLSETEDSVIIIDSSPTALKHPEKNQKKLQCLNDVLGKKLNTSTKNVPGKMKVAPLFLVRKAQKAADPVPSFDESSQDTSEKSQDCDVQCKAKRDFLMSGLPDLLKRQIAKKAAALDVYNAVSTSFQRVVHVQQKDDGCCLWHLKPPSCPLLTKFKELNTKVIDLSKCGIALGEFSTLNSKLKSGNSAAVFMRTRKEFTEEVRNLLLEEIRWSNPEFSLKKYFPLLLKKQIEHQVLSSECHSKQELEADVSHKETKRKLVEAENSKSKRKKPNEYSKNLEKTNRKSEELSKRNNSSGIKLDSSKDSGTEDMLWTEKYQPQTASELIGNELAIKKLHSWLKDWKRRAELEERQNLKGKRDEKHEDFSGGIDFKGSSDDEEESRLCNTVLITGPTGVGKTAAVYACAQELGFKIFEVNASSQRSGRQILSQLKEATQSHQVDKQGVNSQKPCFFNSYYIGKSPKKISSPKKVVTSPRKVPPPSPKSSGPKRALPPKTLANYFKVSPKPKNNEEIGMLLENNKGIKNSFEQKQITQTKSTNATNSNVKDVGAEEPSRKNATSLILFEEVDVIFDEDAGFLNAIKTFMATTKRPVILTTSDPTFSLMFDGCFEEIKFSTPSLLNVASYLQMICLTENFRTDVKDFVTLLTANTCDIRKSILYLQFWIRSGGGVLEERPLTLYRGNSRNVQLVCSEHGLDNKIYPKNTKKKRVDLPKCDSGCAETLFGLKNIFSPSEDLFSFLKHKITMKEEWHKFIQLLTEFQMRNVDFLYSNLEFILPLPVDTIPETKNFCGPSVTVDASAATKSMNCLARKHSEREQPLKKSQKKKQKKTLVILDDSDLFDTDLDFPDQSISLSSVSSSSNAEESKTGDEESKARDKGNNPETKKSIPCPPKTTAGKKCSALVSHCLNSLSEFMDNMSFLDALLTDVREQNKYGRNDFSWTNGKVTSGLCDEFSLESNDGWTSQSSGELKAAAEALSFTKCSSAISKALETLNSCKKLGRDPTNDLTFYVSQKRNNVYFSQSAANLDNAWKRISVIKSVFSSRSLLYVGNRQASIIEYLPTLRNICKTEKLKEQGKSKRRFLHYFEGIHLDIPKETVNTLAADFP

| SMILES | Potency [1] | Potency [2] |
| --- | --- | --- |
| CC12C=CC(=O)C=C1CCC1C2C(O)CC2(C)C1CCC2(O)C(=O)COC(=O)CCC(=O)O (configuration not stated) | inactive |  |
| C/C=C(/CC[C@@H](C)[C@H]1CCC2C3=CC[C@H]4[C@H](C)[C@@H](O)CC[C@]4(C)C3CC[C@@]21C)C(C)C (some centres not stated) | inactive |  |
| NCCCCC(NC(=O)C1CCCN1C(=O)C1CSSCC(N)C(=O)NC(Cc2ccc(O)cc2)C(=O)NC(Cc2ccccc2)C(=O)NC(CCC(N)=O)C(=O)NC(CC(N)=O)C(=O)N1)C(=O)NCC(N)=O (configuration not stated) | inactive |  |
| C/C(=C(\CCO)SSCC1CCCO1)N(C=O)Cc1cnc(C)nc1N (configuration not stated) | inactive |  |
| Cc1ccc(C(=O)[C@H](C)CN2CCCCC2)cc1 | inactive |  |
| CC#CC[C@@H](C)[C@@H](O)/C=C/[C@H]1[C@H]2c3cccc(CCCC(=O)O)c3O[C@H]2C[C@@H]1O | inactive |  |
| CCN1CCN(C(=O)N[C@H](C(=O)N[C@@H]2C(=O)N3[C@@H](C(=O)O)C(C)(C)S[C@@H]23)c2ccccc2)C(=O)C1=O | inactive |  |
| CCC(C)C1OC2(C=CC1C)CC1CC(C/C=C(\C)C(OC3CC(OC)C(OC4CC(OC)C(NC(C)=O)C(C)O4)C(C)O3)C(C)/C=C/C=C3\COC4C(O)C(C)=CC(C(=O)O1)C34O)O2 (configuration not stated) (tested in a mixture with another compound) | inactive |  |
| CC(C)(S)C(=O)NC(CS)C(=O)O (configuration not stated) | inactive |  |
| c1cnc2cc3c(cc2n1)[C@@H]1CNC[C@@H]3C1 | inactive |  |
| O=CC(O)C(O)C(O)C(O)CO (configuration not stated) | inactive |  |
| CC/C(O)=N/S(=O)(=O)c1ccc(-c2c(-c3ccccc3)noc2C)cc1 | inactive |  |
| CC(=O)NC(CCC(N)=O)C(=O)O (configuration not stated) | inactive |  |
| COC(=O)C1=C(C)NC(C)=C(C(=O)O[C@H]2CCN(Cc3ccccc3)C2)C1c1cccc([N+](=O)[O-])c1 (some centres not stated) | inactive |  |
| CC(=O)CC/C=C(\C)CC/C=C(/C)CC/C=C(\C)CCC=C(C)C | inactive |  |
| CCCCC/C=C/C/C=C/CCCCCCCC(=O)NC(C)c1ccccc1 (configuration not stated) | inactive |  |
| NC(N)=NCCCC(N)C(=O)O (configuration not stated) | inactive |  |
| CN(C)c1ccnc2sc3c(=O)n(Cc4ccccc4)cnc3c12 |  | 4.45 µM (active) |
| CCOC(=O)c1cccc(NC(=O)C2CCN(c3ncnc4c3nc3n4CCCCC3)CC2)c1 |  | 3.97 µM (active) |
| CC(C)(C)NC(=O)[C@H]1CC[C@H]2[C@@H]3CC=C4C=C(C(=O)O)CC[C@@]4(C)[C@H]3CC[C@]12C | inactive |  |
| CC(=O)O[C@H](C)OC(=O)[C@@H](C)c1ccc(-c2ccccc2)c(F)c1 | inactive |  |
| CO/N=C(\C(=O)N[C@@H]1C(=O)N2C(C(=O)O)=C(Cn3nnc(C)n3)CS[C@H]12)c1csc(N)n1 | inactive |  |
